Experimental data reported in PubChem BioAssay (NCATS).
Results filed as inconclusive are left out. Entries that show only a call come without a potency. Activity calls are given as the source filed them. Calls follow the shape of the dose curve; as a rule, active = well fitted inhibition curve with a large enough effect; inconclusive = small, poorly fitted or top-dose-only effect; inactive = flat fitted curve, though single readings scatter.

Columns and labels:
Test in all cases: qHTS profiling for inhibitors of Plasmodium falciparum proliferation (AID 504749); also: nearly all actives have a fitted effect of over 60% in size
Settings in all cases: P. falciparum in erythrocytes, SYBR Green DNA, 72 h; series mostly up to 28.7 µM
CP185 = system: CP185
Procedure, shortened: (§1)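 P. falciparum-infected erythrocytes (0.3% parasitemia, 2.5% hematocrit) incubated with compound 72 h at 37 C, 5% CO2. Parasite DNA detected by SYBR Green after lysis, overnight at room temperature; normalised to 0.29 uM artemisinin and DMSO.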

CP191 = system: CP191
Procedure, shortened: as §1

CP192 = system: CP192
Procedure, shortened: as §1

CP194 = system: CP194
Procedure, shortened: as §1

CP201 = system: CP201
Procedure, shortened: as §1

CP211 = system: CP211
Procedure, shortened: as §1

CP215 = system: CP215
Procedure, shortened: as §1

CP217 = system: CP217
Procedure, shortened: as §1

CP203 = system: CP203
Procedure, shortened: as §1

CP237 = system: CP237
Procedure, shortened: as §1
Potency is read from the fitted curve at half-maximal effect.

SMILES	Potency (CP185)	Potency (CP191)	Potency (CP192)	Potency (CP194)	Potency (CP201)	Potency (CP211)	Potency (CP215)	Potency (CP217)	Potency (CP203)	Potency (CP237)
NC(=Nc1ccccc1)Nc1ccccc1	inactive	inactive	inactive	inactive	inactive	inactive	inactive	inactive		
CNC1(C)C2CCC(C2)C1(C)C (configuration not stated)	inactive	inactive	inactive	inactive	inactive	inactive	inactive	inactive	inactive	7.94 µM (active)
CCN(CC)CC(=O)Nc1c(C)cccc1C	inactive	inactive	inactive	inactive	inactive	inactive	inactive	inactive		
NC(=O)c1cn(Cc2c(F)cccc2F)nn1	inactive	inactive	inactive	inactive	inactive	inactive	inactive	inactive	inactive	inactive
CC(C)NNC(=O)c1ccncc1	inactive	4.47 µM (active)	inactive	inactive	inactive	inactive	inactive		inactive	inactive
FC(F)(F)c1ccccc1-n1ccnc1	inactive	inactive	inactive	inactive	inactive	inactive	inactive	inactive	inactive	inactive
COC(=O)[C@@H](N)Cc1ccc(O)c(O)c1	inactive	inactive	inactive	inactive	inactive	inactive	inactive	inactive		
CCn1ccnc1CC1COc2ccccc2O1 (configuration not stated)	inactive	inactive	inactive	inactive	inactive	inactive	inactive	inactive	inactive	inactive
CC[N+](C)(C)c1cccc(O)c1	inactive	inactive	inactive	inactive	inactive	inactive		inactive	inactive	inactive
c1cnc(N2CCN(Cc3ccc4c(c3)OCO4)CC2)nc1	inactive	inactive	inactive	inactive	inactive	inactive	inactive	inactive	inactive	inactive
Cc1ccc(Cl)c(Nc2ccccc2C(=O)O)c1Cl	inactive	inactive	inactive	inactive	inactive	inactive	inactive	inactive	inactive	
C[N+](C)(C)CCOC(=O)CCC(=O)OCC[N+](C)(C)C	inactive	inactive	inactive	inactive	inactive	inactive	inactive	inactive	inactive	inactive
COC(=O)C1=C(C)NC(C)=C(C(=O)OC(C)(C)CN(C)CCC(c2ccccc2)c2ccccc2)C1c1cccc([N+](=O)[O-])c1 (configuration not stated)	5.01 µM (active)	3.16 µM (active)	9.53 µM (active)	3.79 µM (active)	6.01 µM (active)	4.78 µM (active)	4.78 µM (active)	3.16 µM (active)	4.26 µM (active)	2.51 µM (active)
O=C(O)CN(CCOCCOCCN(CC(=O)O)CC(=O)O)CC(=O)O	inactive	inactive	inactive	inactive	inactive	inactive	inactive	inactive	inactive	inactive
CC(C(=O)O)c1ccc(CC2CCCC2=O)cc1 (configuration not stated)	inactive	inactive	inactive	inactive	inactive	inactive	inactive	inactive	inactive	inactive
Cc1ccc(S(=O)(=O)NC(=O)NN2CCCCCC2)cc1	inactive	inactive	inactive	inactive	inactive	inactive	inactive	inactive	inactive	inactive
CCO/C([O-])=N/c1c[n+](N2CCOCC2)no1	inactive	inactive	inactive	inactive	inactive	inactive	inactive	inactive	inactive	inactive
CCN(CC)CCNC(=O)c1ccc(NC(C)=O)cc1	inactive	inactive	inactive	inactive	inactive	inactive	inactive	inactive	inactive	inactive
NC(=O)c1ncn([C@@H]2O[C@H](CO)[C@@H](O)[C@H]2O)c1O	inactive	inactive	inactive	inactive	inactive	inactive	inactive	inactive	inactive	inactive
O=C(O)CN(CCN(CC(=O)O)CC(=O)O)CCN(CC(=O)O)CC(=O)O	inactive	inactive	inactive	inactive	inactive	inactive	inactive	inactive	inactive	inactive
O=C(O)CP(=O)(O)O	inactive	inactive	inactive	inactive	inactive	inactive	inactive	inactive	inactive	inactive

SMILES	Potency (CP185)	Potency (CP191)	Potency (CP192)	Potency (CP194)	Potency (CP201)	Potency (CP211)	Potency (CP215)	Potency (CP217)	Potency (CP203)	Potency (CP237)
CSc1ccc(C(=O)c2[nH]c(=O)[nH]c2C)cc1	inactive	inactive	inactive	inactive	inactive	inactive	inactive	inactive	inactive	inactive
C[C@]12CCC(=O)C=C1CC[C@@H]1[C@@H]2CC[C@@]2(C)[C@H]1CC[C@]2(O)C(=O)CO	inactive	inactive	inactive	inactive	inactive	inactive	inactive	inactive	inactive	inactive
CC(=O)Nc1nnc(S(N)(=O)=O)s1	inactive	inactive	inactive	inactive	inactive	inactive	inactive	inactive	inactive	inactive
CCCN(CCC)CCc1cccc2c1CC(=O)N2	inactive	inactive	inactive	inactive	inactive	inactive	inactive	inactive	inactive	inactive
CC(N=C(NC#N)Nc1ccncc1)C(C)(C)C (configuration not stated)	inactive	inactive	inactive	inactive	inactive	inactive	inactive	inactive	inactive	inactive
Nc1c2c(nc3ccccc13)CCCC2O (configuration not stated)	inactive	inactive	inactive	inactive	inactive	inactive	inactive	inactive	inactive	inactive
NC/C=C/C(=O)O	inactive	inactive	inactive	inactive	inactive	inactive	inactive	inactive	inactive	inactive
CCCCNC(=O)NS(=O)(=O)c1ccc(C)cc1	inactive	inactive	inactive	inactive	inactive	inactive	inactive	inactive	inactive	inactive
Cc1cc(C)c(/C=C2\C(=O)Nc3ccccc32)[nH]1	inactive	inactive	inactive	inactive	inactive	inactive	inactive	inactive	inactive	inactive
Cc1nnc(SCC2=C(C(=O)O)N3C(=O)[C@@H](NC(=O)Cn4cnnn4)[C@H]3SC2)s1	inactive	inactive	inactive	inactive	inactive	inactive	inactive	inactive	inactive	inactive
CCCCCCCC/C=C\CCCCCCCC(=O)NCc1ccc(O)c(OC)c1	11.2 µM (active)	12.6 µM (active)	inactive	inactive	inactive	inactive	inactive		inactive	
O=C1CC2(CCCC2)CC(=O)N1CCCCN1CCN(c2ncccn2)CC1	inactive	inactive	inactive	inactive	inactive	inactive	inactive	inactive	inactive	
CCCCNc1c(C(=O)OCC)c(C)nc2c1cnn2CC	inactive	inactive	inactive	inactive	inactive	inactive	inactive	inactive	inactive	inactive
O=c1[nH]c(=O)n([C@H]2C[C@H](O)[C@@H](CO)O2)cc1Br	inactive	inactive	inactive	inactive	inactive	inactive	inactive	inactive	inactive	inactive
CC(C)(Oc1ccc(CCNC(=O)c2ccc(Cl)cc2)cc1)C(=O)O	inactive	inactive	inactive	inactive	inactive	inactive	inactive	inactive	inactive	inactive
CC(=O)Oc1cc(C(C)C)c(OCCN(C)C)cc1C	inactive	inactive	inactive	inactive	inactive	inactive		inactive	inactive	inactive
NCCCNCCSP(=O)(O)O	inactive	inactive	inactive	inactive	inactive	inactive	inactive	inactive		inactive
COc1ccc([C@@H]2Sc3ccccc3N(CCN(C)C)C(=O)[C@@H]2OC(C)=O)cc1	inactive	inactive	inactive	inactive	inactive	inactive	inactive	inactive		inactive
C[N+](C)(C)CCOC(N)=O	inactive	inactive	inactive	inactive	inactive	inactive	inactive	inactive		inactive
CCN(CC)CCCN(c1ccccc1)C1Cc2ccccc2C1	6.31 µM (active)	5.01 µM (active)	10.7 µM (active)	7.57 µM (active)	7.57 µM (active)	12 µM (active)	8.49 µM (active)	5.62 µM (active)		2.82 µM (active)
Cc1nc2c([nH]1)c(=O)n(C)c(=O)n2Cc1ccco1	inactive	inactive	inactive	inactive	inactive	inactive	inactive	inactive		inactive
